TEAD-YAP inh = TEAD-YAP interaction inhibition | HEK-TIYL cells, TEAD-Gal4/YAP UAS-luciferase luminescence | 640,000 compounds, 1.4% hits | inhibition, % at 9.12 µM; in the data active = inhibition above about 32%;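 also: 0% = median of test compound wells and 100% = reference inhibitor wells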
GPR151 ag = activators of human GPR151; 650,000 compounds, 1% hits; AID 1508602; Q8TDV0; activation, % at 11.2 µM; PathHunter beta-arrestin GPR151 cells, luminescence; in the data active = activation above about 4.9%;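 also: 0% = median of compound wells and 100% = cells with positive control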
MITF primary = human MITF inhibition, primary screen; AlphaScreen MITF homodimerization, bead proximity signal; O75030; 650,000 compounds, 0.91% hits; inhibition, % at 2.6 µM; in the data active = inhibition above about 50%;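 also: 0% = vehicle wells with protein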
Target sequence (O75030 whole entry, looked up): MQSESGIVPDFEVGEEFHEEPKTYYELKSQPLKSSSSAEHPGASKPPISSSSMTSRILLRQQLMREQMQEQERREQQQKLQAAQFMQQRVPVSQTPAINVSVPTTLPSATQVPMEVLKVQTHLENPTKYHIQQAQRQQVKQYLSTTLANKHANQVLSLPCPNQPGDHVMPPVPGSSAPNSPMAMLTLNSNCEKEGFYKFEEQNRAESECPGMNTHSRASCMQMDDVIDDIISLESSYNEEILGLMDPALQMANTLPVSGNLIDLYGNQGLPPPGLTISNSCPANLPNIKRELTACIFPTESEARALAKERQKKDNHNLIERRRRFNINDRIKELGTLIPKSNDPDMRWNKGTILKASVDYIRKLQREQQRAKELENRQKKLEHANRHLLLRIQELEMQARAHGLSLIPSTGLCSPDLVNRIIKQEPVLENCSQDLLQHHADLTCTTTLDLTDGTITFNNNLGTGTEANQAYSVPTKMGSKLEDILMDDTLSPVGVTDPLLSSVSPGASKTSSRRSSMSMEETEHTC
FBW7 activator = human FBW7 E3 ligase activation, primary screen | Q969H0 | AlphaScreen FBW7–phospho-cyclin E peptide binding, activator screen | normalized activity (activation), % at 26.1 µM | 650,000 compounds, 0.13% hits | AID 1259310; in the data active = normalized activity above about 1.9%;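 also: purified mutant Fbw7 with reduced substrate affinity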
MITF inh conf = human MITF inhibition, confirmation | shares compounds with MITF primary | AlphaScreen MITF homodimerization, biotin/His-MITF beads | inhibition, % at 2.6 µM | 4,700 compounds, 16% hits;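 active = inhibition above a cutoff derived from the DMSO control wells, cut at about 28% in these data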;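 also: 0% = MITF dimer wells with DMSO only; inhibitors lower the bead chemiluminescence by keeping MITF from dimerizing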
AlphaScreen DR = counter-screen: compounds optically interfering with AlphaScreen | shares compounds with MITF primary | AlphaScreen optical interference counterscreen, cell-free | 480 compounds, 6% hits | IC50, µM | AID 1259373; call rule not given here
AS interf ctr = optically interferes with AlphaScreen signal | shares compounds with MITF primary | LysRS AlphaScreen counterscreen, signal interference, triplicate | inhibition, % at 2.6 µM | 4,700 compounds, 7.6% hits | AID 1259376;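 active = inhibition above a cutoff derived from the DMSO control wells, cut at about 30% in these data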
GPR151 conf act = confirmation of human GPR151 activators | shares compounds with GPR151 ag | GPR151 PathHunter beta-arrestin cells, luminescence, 90 min; % of EA-reagent control over plate median | activation, % at 11.2 µM | 6,700 tested, under 10 active;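 active = mean percent activation across replicates above the confirmation screen cutoff of 4.91%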
GPR119 counter = GPR119 activation, counter-screen for GPR151 activators. GPR119 PathHunter beta-arrestin cells, luminescence, 90 min; 0 = compound-well median, 100 = enzyme-acceptor control. 6,700 compounds, 0.3% hits. shares compounds with GPR151 ag. activation, % at 11.2 µM;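 active = mean percent activation in the counterscreen above 29.09%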;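 also: counterscreen on off-target GPR119 to flag nonselective hits from the GPR151 activator screen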
* marks the source's active call; other numbers are inactive results; . = no result given; ! = a repeat was not active. Only some compounds are listed: those with a hit (about 3.5% of all), similar ones and a draw of the others.

SMILES | TEAD-YAP inh | GPR151 ag | MITF primary | FBW7 activator | MITF inh conf | AS interf ctr | others
CC(C)N1CCN(Cc2ccccc2Br)CC1 | -2.0 | 1.9 | 51.1* | -0.1 | -0.1 | -3.5
Cc1ccccc1CN1CCN(C(C)C)CC1 | -7.6 | -2.5 | 77.7* | 0.1 | -6.8 | 0.8
CCc1ccc(CN2CCN(C(C)C)CC2)cc1 | -8.0 | -2.0 | 81.0* | 0.0 | 29.4* | -9.0 | AlphaScreen DR=>6.89
COc1cccc(CN2CCN(Cc3ccccc3)CC2)c1OC | 1.4 | -0.6 | 68.6* | -0.2 | 3.4 | 11.8
CN(C)[C@@H]1C(=O)C(C(N)=O)=C(O)[C@@]2(O)C(=O)C3=C(O)c4c(O)cccc4[C@@](C)(O)[C@H]3[C@H](O)[C@@H]12 | -2.0 | 7.4*! | 64.4* | -0.3 | 62.1* | 31.2*! | AlphaScreen DR=4.4*!;GPR151 conf act=0.2;GPR119 counter=-0.4
CCOC(=O)C1C2NC(=S)N(c3ccccc3)C1(C)Oc1ccccc12 (stereo unspecified) | -4.0 | 0.8 | 24.2 | -0.4 | . | .
CCn1nc(-c2ccccc2)nc2c(=O)n(C)c(=O)nc1-2 | -32.3 | -8.5 | 4.8 | -1.6 | . | .
CCCCOc1ccc(CN2CCN(CCO)CC2)cc1 | -9.1 | -1.1 | 4.2 | -0.2 | . | .
Cc1ccccc1-n1c(-c2ccccc2F)nc2ccccc2c1=O | -5.7 | -0.4 | 9.1 | 0.3 | . | .
Cc1c(N=Nc2c(O)[nH]c(=S)[nH]c2=O)c(=O)n(-c2ccccc2)n1C | -9.0 | 15.2* | 91.5* | -0.2 | 36.0* | 100.3* | GPR151 conf act=0.8;GPR119 counter=4.2
CCCCC(CC)Cn1c(C)c(C(=O)OCC)c2cc(O)ccc21 (stereo unspecified) | -2.3 | -0.1 | -7.4 | -0.2 | . | .
COc1cccc(CN2CCN(C(C)C)CC2)c1OC | 6.2 | 1.0 | 68.7* | -0.1 | 1.0 | -4.0
O=C1Nc2ccccc2C1=Cc1nc2ccc(I)cc2c(=O)n1-c1ccccc1 | -6.5 | 1.2 | -7.0 | 0.0 | . | .
COc1ccc(CCNCc2cc(OC)c(OC)c(OC)c2)cc1OC | 13.3 | -1.1 | 40.6 | 0.2 | . | .
NC(=O)OCCCc1ccccc1 | -9.8 | 1.6 | -3.8 | 0.0 | . | .
COc1cc(OC)cc(C(=O)NC(=S)N2CC3CC(C2)c2cccc(=O)n2C3)c1 (stereo unspecified) | 1.0 | 7.5* | -3.3 | 0.2 | . | . | GPR151 conf act=-0.7;GPR119 counter=2.2
Cc1ccc(CN2CCN(C(C)C)CC2)cc1 | 7.4 | -0.4 | 53.9* | 0.0 | -3.6 | -5.9
CC(C)N1CCN(Cc2ccc([N+](=O)[O-])cc2)CC1 | -6.0 | -0.2 | 66.6* | -0.1 | 5.0 | 5.9
CSc1ccc(CN2CCN(Cc3ccc(F)cc3)CC2)cc1 | 10.2 | 5.2* | 77.6* | -0.4 | 3.0 | -0.5 | GPR151 conf act=-0.3;GPR119 counter=-5.0
COc1ccc(C(Cc2ccccc2)NC2CN3CCC2CC3)cc1 (stereo unspecified) | -6.8 | 0.2 | -9.5 | -0.1 | . | .
CN1CCN(c2c3c(nc4nncn24)CCC3)CC1 | 0.8 | 0.1 | 6.2 | -0.2 | . | .
O=C(O)C1C2CC3CC(C2)CC1(n1ncc(Nc2cccc(O)c2)c(Cl)c1=O)C3 (stereo unspecified) | 5.1 | 1.4 | 3.4 | 0.0 | . | .
Clc1ccc2nc3c(cc2c1)CN(Cc1cccnc1)CC3 | -67.2 | 3.1 | 0.8 | 0.0 | . | .
CS(=O)(=O)c1ccc(N2CCNCC2)c(F)c1 | -3.2 | 4.9* | -6.6 | 0.0 | . | . | GPR151 conf act=0.2;GPR119 counter=4.9
CN(C)[C@@H]1C(=O)C(C(N)=O)=C(O)[C@@]2(O)C(=O)C3=C(O)c4c(O)ccc(Cl)c4[C@@](C)(O)[C@H]3C[C@@H]12 | -12.7 | -0.9 | -4.9 | -0.2 | . | .
SMILES | TEAD-YAP inh | GPR151 ag | MITF primary | FBW7 activator | MITF inh conf | AS interf ctr | others
COc1ccc(O)c(CN2CCN(C)CC2)c1 | 1.9 | -2.2 | 16.2 | 0.1 | . | .
CN1CCN(Cc2ccccc2Br)CC1 | -0.1 | 5.1* | 49.8 | 0.3 | . | . | GPR151 conf act=-0.3;GPR119 counter=2.5
COc1cccc(N2CCN(Cc3ccc([N+](=O)[O-])cc3)CC2)c1 | 9.1 | -1.3 | 56.7* | 0.0 | 3.0 | 2.9
CCC(C)N1CCN(Cc2cccc(OC)c2OC)CC1 (stereo unspecified) | -12.6 | -0.1 | 78.2* | 0.4 | 3.9 | 7.7
Brc1ccccc1CN1CCOCC1 | -9.4 | 0.0 | 35.6 | 0.1 | . | .
COc1ccc(OC)c(CN2CCN(C(C)C)CC2)c1 | 1.2 | -0.4 | 71.7* | -0.1 | 4.3 | 4.2
C[C@@H]1CC[C@@]2(OC1)OC1C(O)C3C4CC[C@H]5C[C@H](O[C@@H]6O[C@H](CO)[C@H](O[C@@H]7O[C@H](CO)[C@@H](O)[C@H](O[C@@H]8OC[C@@H](O)[C@H](O)[C@H]8O)[C@H]7O[C@@H]7O[C@H](CO)[C@H](O)[C@H](O[C@@H]8O[C@H](CO)[C@@H](O)[C@H](O)[C@H]8O)[C@H]7O)[C@H](O)[C@H]6O)[C@H](O)C[C@]5(C)C4CC[C@]3(C)C1[C@@H]2C (stereo partly specified) | 14.8 | 4.6 | -12.8 | -0.1 | . | .
CCOC(=O)C1=C(NC(=S)NC(=O)c2ccccc2)c2ccccc2CC12CCCCC2 | -10.8 | -1.9 | 27.2 | 1.4 | . | .
COc1cc(Br)c(OC)c(C=C(C#N)C#N)c1 | 5.0 | 1.0 | 5.5 | -0.1 | . | .
COc1ccc(CN2CCN(c3ccccc3C)CC2)cc1O | -0.5 | 0.6 | 21.9 | 0.0 | . | .
CCOC(=O)CC(CN)c1ccccc1 (stereo unspecified) | 4.8 | 0.9 | 18.8 | -0.2 | . | .
CCCCC/C=C\C/C=C\C/C=C\C/C=C\CCCC(=O)NCCO | . | 7.1* | 9.9 | . | . | . | GPR151 conf act=0.0;GPR119 counter=-8.4
CN1C(=O)N(C)C(=O)C(Cc2ccccn2)(Cc2ccccn2)C1=O | 3.7 | 1.7 | 24.4 | 0.4 | . | .
O=C1C=C2C=C[C@H]3C[C@]2(O1)[C@@H]1CCCCN13 | -2.8 | 9.6*! | 23.0 | 0.0 | . | . | GPR151 conf act=-0.8;GPR119 counter=-12.3
COc1ccc(CN2CCN(Cc3ccccc3)CC2)c(OC)c1 | 3.7 | -1.1 | 67.0* | -0.5 | 8.2 | 12.8
CSc1ccc(/C=C/c2nc3ccccc3c(=O)n2-c2cc(C)cc(C)c2)cc1 | -6.5 | -1.2 | 4.1 | 0.4 | . | .
CC(=O)OCC(=O)[C@H]1CC[C@H]2[C@@H]3CC[C@H]4C[C@H](O)CC[C@]4(C)[C@H]3C(=O)C[C@]12C | . | 6.2* | -4.9 | 0.2 | . | . | GPR151 conf act=0.3;GPR119 counter=6.9
Cc1cccc(OP(N)(=O)Oc2cccc(C)c2)c1 | 3.4 | -1.0 | -2.1 | -0.1 | . | .
